Common to all, as to design: scale not given: direction of the effect not stated beside the values
Experiment [1] deals with Protein translocase subunit SecA (Escherichia coli (strain K12)) (UniProt P10408). As to the kind of experiment: Assay to Identify E. coli SecA ATPase Inhibitors. It counts as functional. Particulars: 30 µM.
Experiment [2] concerns the target T1, Ubiquitin-activating enzyme e1, putative (Leishmania donovani (strain BPK282A1)) (UniProt E9BSI1).
T1 sequence (whole entry): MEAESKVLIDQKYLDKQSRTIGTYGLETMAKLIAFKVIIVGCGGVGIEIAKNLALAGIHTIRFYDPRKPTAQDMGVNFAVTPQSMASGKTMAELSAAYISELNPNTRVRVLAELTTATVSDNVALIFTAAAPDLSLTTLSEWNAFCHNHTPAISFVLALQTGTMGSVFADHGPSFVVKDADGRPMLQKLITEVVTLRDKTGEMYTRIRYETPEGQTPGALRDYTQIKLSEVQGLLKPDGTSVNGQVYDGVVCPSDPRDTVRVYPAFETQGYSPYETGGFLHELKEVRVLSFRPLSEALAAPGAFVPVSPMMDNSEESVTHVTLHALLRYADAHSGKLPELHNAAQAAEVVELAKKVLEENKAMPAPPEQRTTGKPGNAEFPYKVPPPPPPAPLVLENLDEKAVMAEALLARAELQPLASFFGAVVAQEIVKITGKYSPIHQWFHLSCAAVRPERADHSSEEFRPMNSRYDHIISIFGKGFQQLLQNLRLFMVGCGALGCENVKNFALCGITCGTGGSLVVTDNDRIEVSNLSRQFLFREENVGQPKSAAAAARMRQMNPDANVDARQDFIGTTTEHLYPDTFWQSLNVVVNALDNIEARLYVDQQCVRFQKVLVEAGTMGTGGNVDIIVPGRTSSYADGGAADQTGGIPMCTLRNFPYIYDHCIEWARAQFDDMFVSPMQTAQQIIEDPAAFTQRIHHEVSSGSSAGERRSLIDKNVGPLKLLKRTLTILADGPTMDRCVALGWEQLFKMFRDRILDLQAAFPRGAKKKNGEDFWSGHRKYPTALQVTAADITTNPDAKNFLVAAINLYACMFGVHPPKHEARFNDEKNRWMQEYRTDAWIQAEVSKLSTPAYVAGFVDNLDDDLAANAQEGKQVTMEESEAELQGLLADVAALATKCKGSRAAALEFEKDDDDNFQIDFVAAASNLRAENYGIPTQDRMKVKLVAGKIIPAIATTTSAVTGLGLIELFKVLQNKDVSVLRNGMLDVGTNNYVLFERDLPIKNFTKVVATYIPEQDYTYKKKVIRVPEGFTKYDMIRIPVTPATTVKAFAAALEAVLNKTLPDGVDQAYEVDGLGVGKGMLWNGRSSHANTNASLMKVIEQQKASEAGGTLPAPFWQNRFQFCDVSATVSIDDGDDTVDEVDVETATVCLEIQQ
As to the kind of experiment: Leishmania donovani Ubiquitin Activating Enzyme (LdE1). The format is functional. As to conditions: 30 µM.

Experiment [3] concerns the target AMP-activated protein kinase, AMPK (Homo sapiens) (UniProt P54646+O43741+P54619+Q9UGJ0+Q9Y478+Q13131+Q9UGI9). The experiment can be described thus: AMP-dependent Kinase enzyme assay. An in vitro enzyme assay that detects ADP turnover that is directly proportional to AMPK activity. This uses naive AMPK that is activated during the assay with MK-8722. The format is functional. As to conditions: 30 µM.

The target in experiment [4] is Sialic acid-binding Ig-like lectin 9 (Homo sapiens) (UniProt Q9Y336). The experiment can be described thus: Hs-Siglec9 ALPHAscreen SOP 20170721. Particulars: 10 µM. (In Alpha technology, singlet oxygen from a donor bead excites a nearby acceptor bead.)
Experiment [5] deals with Trypanosoma cruzi. The experiment can be described thus: Trypanosoma cruzi phosphomannomutase and mannose-1-phosphate guanylyltransferase assay. It counts as functional. Particulars: 10 µM.
Experiment [6] addresses T2, Arginase-2, mitochondrial (Homo sapiens) (UniProt P78540).
T2 sequence (whole entry): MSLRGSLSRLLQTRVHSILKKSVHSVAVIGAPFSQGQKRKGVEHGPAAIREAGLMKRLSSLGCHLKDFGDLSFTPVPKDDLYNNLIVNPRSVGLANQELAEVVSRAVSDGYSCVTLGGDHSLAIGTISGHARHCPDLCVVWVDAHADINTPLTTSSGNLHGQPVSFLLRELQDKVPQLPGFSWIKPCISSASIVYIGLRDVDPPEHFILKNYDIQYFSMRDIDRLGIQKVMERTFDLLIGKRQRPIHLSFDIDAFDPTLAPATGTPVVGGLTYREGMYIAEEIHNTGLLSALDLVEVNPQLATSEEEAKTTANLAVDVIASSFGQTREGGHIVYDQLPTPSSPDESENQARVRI
As to the kind of experiment: in vitro enzyme assay to detect the production of urea directly proportional to the activity of Arginase II. Further: in the data most compounds retested in dose-response had high values. Particulars: 33.3 µM. The format is functional.

Experiment [7] concerns the target T3, Proteasome subunit beta (Trypanosoma cruzi) (UniProt O96673).
T3 sequence (whole entry): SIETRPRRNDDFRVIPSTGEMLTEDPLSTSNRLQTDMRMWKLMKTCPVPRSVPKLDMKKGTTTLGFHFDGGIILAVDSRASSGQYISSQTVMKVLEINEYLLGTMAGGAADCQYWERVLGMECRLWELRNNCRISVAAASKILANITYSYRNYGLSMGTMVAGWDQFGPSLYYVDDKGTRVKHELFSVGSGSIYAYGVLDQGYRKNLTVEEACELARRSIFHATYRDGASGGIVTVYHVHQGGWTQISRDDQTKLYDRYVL
The experiment can be described thus: Trypanosoma cruzi proteasome chymotrypsin-like activity (TcProtChymo) assay. Further: in the data most compounds retested in dose-response had high values. It counts as functional. As to conditions: 9.37 µM.

For experiment [8], the species on record is Homo sapiens. The experiment can be described thus: To identify inhibition of the IFN signalling (Jak-Stat) pathway via expression of an eGFP reporter gene under the control of an IFN-stimulated response element (ISRE) containing MxA promoter. Particulars: 30 µM. It counts as functional.
In experiment [9] the target is T4, Tyrosyl-tRNA synthetase, putative (Trypanosoma cruzi (strain CL Brener)) (UniProt Q4DSP6).
T4 sequence (whole entry): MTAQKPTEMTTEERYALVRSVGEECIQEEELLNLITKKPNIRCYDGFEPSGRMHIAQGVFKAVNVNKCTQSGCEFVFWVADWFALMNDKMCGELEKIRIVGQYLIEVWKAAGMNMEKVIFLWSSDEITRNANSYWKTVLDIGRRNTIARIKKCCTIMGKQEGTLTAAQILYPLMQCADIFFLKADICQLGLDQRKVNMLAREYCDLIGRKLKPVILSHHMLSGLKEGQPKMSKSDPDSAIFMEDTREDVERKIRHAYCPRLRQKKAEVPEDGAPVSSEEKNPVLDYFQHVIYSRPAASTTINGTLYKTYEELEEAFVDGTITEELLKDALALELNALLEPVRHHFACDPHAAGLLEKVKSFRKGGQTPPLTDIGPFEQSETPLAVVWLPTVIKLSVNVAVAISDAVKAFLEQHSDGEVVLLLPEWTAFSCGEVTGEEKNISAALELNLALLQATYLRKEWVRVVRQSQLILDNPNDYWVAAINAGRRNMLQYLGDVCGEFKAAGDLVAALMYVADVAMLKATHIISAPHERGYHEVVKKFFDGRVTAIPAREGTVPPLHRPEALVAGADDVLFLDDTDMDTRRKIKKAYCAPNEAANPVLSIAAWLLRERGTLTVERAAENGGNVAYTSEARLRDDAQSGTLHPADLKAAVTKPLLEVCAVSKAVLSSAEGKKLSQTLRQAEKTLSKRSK
As to the kind of experiment: Trypanosoma cruzi tyrosyl tRNA synthetase (TcYRS) _High Tyrosine SOP. Further: in the data most compounds retested in dose-response had high values. It counts as functional. Particulars: 30 µM.

Experiment [10] deals with T4, Tyrosyl-tRNA synthetase, putative (Trypanosoma cruzi (strain CL Brener)). The experiment can be described thus: Trypanosoma cruzi tyrosyl tRNA synthetase (TcYRS) SOP. As to conditions: 30 µM. The format is functional.
Experiment [11] deals with Chromo domain-containing protein 1 (Saccharomyces cerevisiae (strain ATCC 204508 / S288c) (Baker's yeast)) (UniProt P32657). The experiment can be described thus: ScCHD-1 Enzyme Inhibition Assay. Further: in the data most compounds retested in dose-response had high values. The format is functional. Particulars: 30 µM.

For some of these results: Results with a measured potency or affinity are listed apart.

Sequence of Sialic acid-binding Ig-like lectin 9 (Homo sapiens) (Q9Y336 whole entry): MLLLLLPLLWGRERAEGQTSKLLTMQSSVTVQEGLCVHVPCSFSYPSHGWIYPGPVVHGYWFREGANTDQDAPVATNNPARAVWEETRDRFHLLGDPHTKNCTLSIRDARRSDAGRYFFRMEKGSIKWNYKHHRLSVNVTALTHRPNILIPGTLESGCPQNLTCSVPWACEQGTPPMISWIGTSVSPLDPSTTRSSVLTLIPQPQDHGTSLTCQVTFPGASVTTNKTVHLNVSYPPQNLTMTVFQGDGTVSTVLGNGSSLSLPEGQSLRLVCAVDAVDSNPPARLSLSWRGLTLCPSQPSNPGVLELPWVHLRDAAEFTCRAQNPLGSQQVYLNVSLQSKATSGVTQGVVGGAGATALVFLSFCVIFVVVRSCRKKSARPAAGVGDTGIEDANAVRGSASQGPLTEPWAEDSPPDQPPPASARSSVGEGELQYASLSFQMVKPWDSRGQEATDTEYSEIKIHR
Sequence of Protein translocase subunit SecA (Escherichia coli (strain K12)) (P10408 whole entry): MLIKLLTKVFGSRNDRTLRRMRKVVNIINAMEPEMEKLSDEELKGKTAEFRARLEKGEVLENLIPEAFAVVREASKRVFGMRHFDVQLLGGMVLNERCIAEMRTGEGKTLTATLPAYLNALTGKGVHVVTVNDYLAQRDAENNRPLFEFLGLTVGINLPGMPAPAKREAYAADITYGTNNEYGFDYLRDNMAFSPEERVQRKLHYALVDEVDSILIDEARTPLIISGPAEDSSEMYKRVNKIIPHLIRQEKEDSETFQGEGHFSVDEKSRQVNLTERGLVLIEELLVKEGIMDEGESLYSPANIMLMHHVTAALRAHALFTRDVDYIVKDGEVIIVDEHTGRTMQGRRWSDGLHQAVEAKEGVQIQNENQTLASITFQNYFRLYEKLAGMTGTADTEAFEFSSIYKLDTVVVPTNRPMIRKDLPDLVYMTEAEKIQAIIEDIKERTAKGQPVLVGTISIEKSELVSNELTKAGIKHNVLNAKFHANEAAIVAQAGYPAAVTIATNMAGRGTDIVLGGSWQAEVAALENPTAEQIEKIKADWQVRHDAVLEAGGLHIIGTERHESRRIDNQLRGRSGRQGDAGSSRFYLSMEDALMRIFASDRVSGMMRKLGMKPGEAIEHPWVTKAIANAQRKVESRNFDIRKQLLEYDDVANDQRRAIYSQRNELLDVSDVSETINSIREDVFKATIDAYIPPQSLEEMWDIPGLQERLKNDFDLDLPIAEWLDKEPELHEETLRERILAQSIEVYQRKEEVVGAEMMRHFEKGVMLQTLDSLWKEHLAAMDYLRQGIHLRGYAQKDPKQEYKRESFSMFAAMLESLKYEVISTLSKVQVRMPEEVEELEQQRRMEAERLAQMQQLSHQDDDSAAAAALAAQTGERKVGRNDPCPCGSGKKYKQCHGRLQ
Sequence of Chromo domain-containing protein 1 (Saccharomyces cerevisiae (strain ATCC 204508 / S288c) (Baker's yeast)) (P32657 whole entry, the tested form may be a part): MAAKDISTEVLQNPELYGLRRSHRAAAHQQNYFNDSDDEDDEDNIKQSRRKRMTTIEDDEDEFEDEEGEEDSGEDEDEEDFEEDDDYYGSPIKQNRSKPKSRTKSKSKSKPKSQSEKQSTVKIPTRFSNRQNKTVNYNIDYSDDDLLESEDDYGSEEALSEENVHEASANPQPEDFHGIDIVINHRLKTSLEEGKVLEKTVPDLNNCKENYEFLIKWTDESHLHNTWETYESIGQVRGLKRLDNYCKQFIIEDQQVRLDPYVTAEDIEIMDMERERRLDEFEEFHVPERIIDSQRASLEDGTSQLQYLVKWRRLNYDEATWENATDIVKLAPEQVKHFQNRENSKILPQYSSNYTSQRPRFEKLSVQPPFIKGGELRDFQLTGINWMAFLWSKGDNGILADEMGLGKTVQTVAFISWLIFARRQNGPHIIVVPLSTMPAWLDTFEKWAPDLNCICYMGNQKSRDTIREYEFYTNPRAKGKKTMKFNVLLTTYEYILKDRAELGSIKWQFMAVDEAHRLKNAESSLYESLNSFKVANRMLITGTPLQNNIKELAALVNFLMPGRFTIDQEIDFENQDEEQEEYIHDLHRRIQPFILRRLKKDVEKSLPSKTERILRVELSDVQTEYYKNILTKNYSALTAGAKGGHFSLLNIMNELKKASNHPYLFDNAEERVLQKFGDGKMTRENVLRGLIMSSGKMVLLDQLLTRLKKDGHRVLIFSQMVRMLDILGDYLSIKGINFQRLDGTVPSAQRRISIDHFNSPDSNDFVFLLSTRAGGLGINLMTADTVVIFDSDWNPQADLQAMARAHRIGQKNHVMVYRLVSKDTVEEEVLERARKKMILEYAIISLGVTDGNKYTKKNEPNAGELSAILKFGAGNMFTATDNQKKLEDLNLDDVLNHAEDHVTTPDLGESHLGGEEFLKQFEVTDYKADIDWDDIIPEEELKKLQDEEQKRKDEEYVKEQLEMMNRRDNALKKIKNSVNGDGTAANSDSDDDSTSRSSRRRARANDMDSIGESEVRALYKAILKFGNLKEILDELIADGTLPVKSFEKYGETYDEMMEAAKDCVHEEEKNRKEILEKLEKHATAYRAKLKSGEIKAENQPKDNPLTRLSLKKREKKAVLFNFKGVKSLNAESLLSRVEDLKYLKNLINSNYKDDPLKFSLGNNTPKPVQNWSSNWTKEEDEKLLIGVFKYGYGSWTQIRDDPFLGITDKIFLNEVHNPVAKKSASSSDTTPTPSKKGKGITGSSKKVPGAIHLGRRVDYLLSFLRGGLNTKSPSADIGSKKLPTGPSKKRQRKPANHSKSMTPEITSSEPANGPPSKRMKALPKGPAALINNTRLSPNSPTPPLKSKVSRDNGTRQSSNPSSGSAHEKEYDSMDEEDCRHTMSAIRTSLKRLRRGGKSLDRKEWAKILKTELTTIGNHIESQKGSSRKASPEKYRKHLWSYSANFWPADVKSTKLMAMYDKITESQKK

For the compound `O=C(CN1CCOC(Cn2cccn2)C1)NCc1cccs1` (stereo unspecified), the Percent Effect is 0.0678% in experiment [1]; -2.7% in experiment [2]; -5.7% in experiment [3]; 11.3% in [4]; 1.58% in experiment [5]; -0.924% in [6]. In addition, the Percent Effect is 1.98% in experiment [7]; -5.12% in [8]; 0.99% in [9]; 3.66% in experiment [10]; -4.1% in experiment [11].

Turning to `O=C(CCc1cc2n(n1)CCCN(C(=O)c1cccnc1)C2)NC1CC1`, the Percent Effect is -2.13% in experiment [1]; 4.17% in experiment [2]; -1.68% in experiment [3]; -4.93% in experiment [4]; -3.21% in experiment [5]; -2.21% in [6]. In addition, the Percent Effect in experiment [7] was 10.7%; in experiment [8] it was 4.24%; in experiment [9] it was 0%; in [10] it was 7.69%; in experiment [11] it was -2.05%.

Consider `CCc1nc(C(=O)N2CCN(C)CC2C)nn1-c1ccccc1Cl` (stereo unspecified), for which the Percent Effect was -3.02% in [1]; 15.8% in experiment [2]; 15.7% in experiment [3]; -9.77% in experiment [4]; -7.19% in [5]; 0.36% in [6]. Further, the Percent Effect in experiment [7] is 8.04%; in [8] it was 12.9%; in [9] it was 5.42%; in experiment [10], 11.1%; in [11] it was -9.77%.

As to `Cc1ccc(NC(=O)NC(C)C(=O)N2CCS(=O)(=O)CC2)cc1` (stereo unspecified), the Percent Effect was -3.85% in experiment [1]; 5.41% in [2]; 2.74% in experiment [3]; 5.55% in experiment [4]; -1.74% in experiment [5]; -11.9% in experiment [6]. Also, the Percent Effect is 12.4% in [7]; 11.4% in [8]; -0.529% in [9]; 12.2% in experiment [10]; -2.08% in experiment [11].

Consider `O=C(O)C1(Cc2cccc(-c3ccc(F)c(F)c3)c2)CCOCC1`, for which the Percent Effect in experiment [1] was -3.39%; in experiment [2] it was 1.35%; in experiment [3], 13.4%; in experiment [4], 4.42%; in [5], -1.78%; in experiment [6], 1.16%. Further, the Percent Effect is 5.93% in [7]; 28.6% in experiment [8]; -15.1% in experiment [9]; -11.7% in [10]; -15% in [11].

As for `COC(=O)C(c1cc(F)ccc1F)N(C)C(=O)c1ccnc(C)n1` (stereo unspecified), the Percent Effect in [1] was -4.44%; in experiment [2] it was -46.8%; in experiment [3], 8.88%; in [4], 3.63%; in experiment [5], -2.77%; in experiment [6], 0.645%. For the same compound, the Percent Effect in experiment [7] is 1.72%; in experiment [8], 18.2%; in experiment [9], 7.29%; in [10], 15.2%; in experiment [11] it was -3.25%.

Take `CCc1nc(CN2CCCN(c3nc4ccccc4o3)CC2)no1`: the Percent Effect was 7.05% in experiment [1]; 13% in experiment [2]; -1.96% in experiment [3]; 2.65% in [4]; -9.14% in experiment [5]; -13.8% in experiment [6]. Moreover, the Percent Effect is 12.2% in [7]; 23.6% in experiment [8]; 4.3% in [9]; 8.64% in experiment [10]; -0.262% in [11].

Take `CCCNC(=O)CN1CCC(C(=O)Nc2cnn(CC)c2)CC1`: the Percent Effect was -4.73% in experiment [1]; 18.4% in experiment [2]; -9.54% in experiment [3]; -8.7% in experiment [4]; -5.13% in experiment [5]; 3.24% in [6]. For the same compound, the Percent Effect in [7] was 3.98%; in [8], 7.34%; in experiment [9], 6.4%; in experiment [10], 18.5%; in experiment [11] it was -3.68%.

For the compound `O=c1[nH]c(CN(Cc2ccco2)C2CCCC2)nc2ccccc12`, the Percent Effect in experiment [1] is -2.15%; in experiment [2] it was 18.2%; in experiment [3], 7.19%; in [4] it was 1.72%; in [5], 3.75%; in experiment [6], 0.712%. The Percent Effect in [7] is 10.5%; in experiment [8], 26.1%; in experiment [9], 8.74%; in [10] it was 24.4%; in [11], -9.34%.

For the compound `Cc1cc(C)n(C2CN(CC(=O)NC3CCOCC3)C2)n1`, the Percent Effect in [1] was -6.74%; in experiment [2] it was 6.33%; in experiment [3], 6.98%; in experiment [4], 1.96%; in experiment [5], -1.33%; in [6], -1.94%. The Percent Effect is 9.26% in experiment [7]; 10.4% in [8]; 8.33% in [9]; 15.2% in experiment [10]; -15% in experiment [11].

On to `O=C(NCCN1CCCc2ccccc21)c1scnc1Cl`, for which the Percent Effect in [1] is -4.96%; in experiment [2], 2.63%; in [3] it was 0.379%; in experiment [4], -2.42%; in [5], 2.52%; in experiment [6], -0.719%. The Percent Effect in experiment [7] was 2.96%; in [8], -9.38%; in experiment [9] it was 7.39%; in [10], 1.24%; in experiment [11], 3.5%.

These data come from ChEMBL document CHEMBL3988442, “University of Dundee, Small-Polar-MMV Screening Library” (2021).
